According to PubChem BioAssay (Tox21):
Records with an inconclusive call do not appear. The source made the active and inactive calls. Unless noted, calls come from the whole dose curve; as a rule, active = well fitted curve in the direction sought with a large enough effect in the repeat runs; inconclusive = weak or mixed curves; inactive = flat fitted curve, though single readings scatter. Residues, ends and D or L forms follow the SMILES beside them.

Assays:
[1] = qHTS assay to test for compound auto fluorescence at 535 nm (green) in HEK293 cells (AID 720680)
[2] = qHTS assay to test for compound auto fluorescence at 460 nm (blue) in HEK293 cell free culture (AID 720681)
Outline: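 Compounds were added to cell-free DMEM with 10% FBS and fluorescence read directly. The blue channel used 405 nm excitation and 460 nm emission, with triamterene as the reference fluorophore.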

[3] = qHTS assay to test for compound auto fluorescence at 535 nm (green) in HEK293 cell free culture (AID 720682)
Outline: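 Fluorescein serves as the green reference fluorophore; each compound's intrinsic emission at 535 nm (excitation 485 nm) is reported as an equivalent amount of that dye, measured in serum-containing DMEM without cells.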

[4] = qHTS assay to test for compound auto fluorescence at 590 nm (red) in HEK293 cell free culture (AID 720683)
Outline: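 Cell-free wells of DMEM with 10% FBS received compound, and intrinsic fluorescence was read at excitation/emission 540/590 nm. Values expressed as equivalence to Rose Bengal sodium.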

[5] = qHTS assay to test for compound auto fluorescence at 590 nm (red) in HepG2 cell free culture (AID 720684)
Outline: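 Rose Bengal sodium served as the reference for red signal. Test compounds were dispensed into serum-containing MEM (10% FBS) without cells, and plates were read at 540/590 nm.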

[6] = qHTS assay to test for compound auto fluorescence at 460 nm (blue) in HepG2 cell free culture (AID 720685)
Outline: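 Cell-free plates of MEM plus 10% FBS received 23 nL compound or DMSO vehicle; blue-channel (405/460 nm) intensity scored against triamterene as reference fluorophore.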

[7] = qHTS assay to test for compound auto fluorescence at 535 nm (green) in HepG2 cell free culture (AID 720686)
[8] = qHTS assay to test for compound auto fluorescence at 460 nm (blue) in HepG2 cells (AID 720687)
Outline: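 HepG2 cells in MEM with 10% FBS, attached overnight at 37 C, were exposed to compound or DMSO for 1 hr at 37 C, 5% CO2. Blue fluorescence was read at 405/460 nm, with triamterene as reference fluorophore.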

[9] = target: Glucocorticoid receptor (Homo sapiens) (UniProt P04150); assay: qHTS assay to identify small molecule agonists of the glucocorticoid receptor (GR) signaling pathway (AID 720691; active = well fitted activation curve with a large enough effect in the signal ratio in the repeat runs, not every such curve was filed as active; the % refers to the signal ratio)
Outline: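 HeLa GR-bla reporter line; cells pre-incubated 4 h, compound in DMSO 18 h at 37 C; LiveBLAzer B/G FRET substrate 2 h RT; fluorescence intensity read-out.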

[10] = target: Glucocorticoid receptor (Homo sapiens) (UniProt P04150); assay: qHTS assay to identify small molecule antagonists of the glucocorticoid receptor (GR) signaling pathway (AID 720692; active = well fitted inhibition curve with a large enough effect in the signal ratio in the repeat runs, not every such curve was filed as active; the % refers to the signal ratio)
Outline: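 Read-out: beta-lactamase FRET substrate fluorescence, 2 h at room temperature, in HeLa cells stably carrying a GRE-driven bla reporter. Compounds were co-incubated with 5 nM dexamethasone agonist (final) for 18 h at 37 C.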

Measured: Potency

Sequence of Glucocorticoid receptor (Homo sapiens) (P04150 whole entry, looked up): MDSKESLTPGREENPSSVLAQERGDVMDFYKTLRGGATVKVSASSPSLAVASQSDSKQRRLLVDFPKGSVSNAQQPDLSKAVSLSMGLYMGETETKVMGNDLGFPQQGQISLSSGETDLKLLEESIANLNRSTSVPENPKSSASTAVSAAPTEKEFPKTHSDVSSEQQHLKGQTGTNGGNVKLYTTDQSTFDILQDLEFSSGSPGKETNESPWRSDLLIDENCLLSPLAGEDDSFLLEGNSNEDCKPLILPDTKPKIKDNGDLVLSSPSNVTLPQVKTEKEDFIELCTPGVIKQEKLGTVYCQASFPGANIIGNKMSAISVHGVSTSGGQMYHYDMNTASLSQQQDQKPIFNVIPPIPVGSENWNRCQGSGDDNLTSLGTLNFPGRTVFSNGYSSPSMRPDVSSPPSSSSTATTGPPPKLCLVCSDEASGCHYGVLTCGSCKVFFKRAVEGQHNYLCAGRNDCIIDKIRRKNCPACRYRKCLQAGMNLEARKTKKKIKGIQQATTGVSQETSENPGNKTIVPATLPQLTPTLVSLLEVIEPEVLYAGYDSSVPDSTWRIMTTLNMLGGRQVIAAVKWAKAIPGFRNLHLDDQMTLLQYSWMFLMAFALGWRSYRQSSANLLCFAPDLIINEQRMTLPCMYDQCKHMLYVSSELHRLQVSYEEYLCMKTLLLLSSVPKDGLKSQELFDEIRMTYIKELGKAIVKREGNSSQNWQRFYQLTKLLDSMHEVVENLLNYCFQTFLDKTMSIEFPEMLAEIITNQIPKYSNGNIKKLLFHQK

CCCCCCCCCCCCCCCC(=O)O
not listed: [10]
inactive: all other assays above

COc1c2occc2cc2ccc(=O)oc12
not listed: [10]
inactive: all other assays above

O=C(C1CCCCC1)N1CC(=O)N2CCc3ccccc3C2C1 (stereo not drawn)
not listed: [3]
inactive: all other assays above

NNC(=O)c1ccncc1
not listed: [3] | [10]
inactive: all other assays above

CCCCOC(=O)CC(CC(=O)OCCCC)(OC(C)=O)C(=O)OCCCC
not listed: [3] | [10]
inactive: all other assays above

C[C@]12C=CC(=O)C=C1CC[C@@H]1[C@@H]2[C@@H](O)C[C@@]2(C)[C@H]1CC[C@]2(O)C(=O)CO
not listed: [3] | [9] | [10]
inactive: all other assays above

O=S(=O)(O)c1ccc2cc(O)ccc2c1
not listed: [3] | [10]
inactive: all other assays above

O=C(O)CCC(=O)O
not listed: [3] | [9] | [10]
inactive: all other assays above

CC(O)C(=O)O (stereo not drawn)
not listed: [3] | [9] | [10]
inactive: all other assays above

Nc1ccn([C@H]2CC[C@@H](CO)O2)c(=O)n1
not listed: [3] | [9] | [10]
inactive: all other assays above

NC(N)=NC(=O)c1nc(Cl)c(N)nc1N
not listed: [3] | [10]
inactive: all other assays above

O=C(O)c1[nH]n(-c2ccc(S(=O)(=O)O)cc2)c(=O)c1N=Nc1ccc(S(=O)(=O)O)cc1
not listed: [3] | [9] | [10]
inactive: all other assays above

Cc1ccc(O)cc1
not listed: [3] | [10]
inactive: all other assays above

c1ccc2[nH]ccc2c1
not listed: [3] | [10]
inactive: all other assays above

CC(=O)NS(=O)(=O)c1ccc(N)cc1
not listed: [3] | [10]
inactive: all other assays above

CC(O)CO (stereo not drawn)
not listed: [3] | [10]
inactive: all other assays above

CCCN(CCC)S(=O)(=O)c1ccc(C(=O)O)cc1
not listed: [3] | [10]
inactive: all other assays above

O=C(O)C(=O)O
not listed: [3] | [10]
inactive: all other assays above

Nc1ccc(C(=O)O)cc1
not listed: [3] | [10]
inactive: all other assays above

O=C(O)CCCCC(=O)O
not listed: [3] | [10]
inactive: all other assays above

Cc1cc(=O)n(-c2ccccc2)n1C
not listed: [3] | [9] | [10]
inactive: all other assays above

CCCCC(CC)COC(=O)/C=C/c1ccc(OC)cc1 (stereo not drawn)
not listed: [3] | [10]
inactive: all other assays above

NC(=O)NC1NC(=O)NC1=O (stereo not drawn)
not listed: [3] | [10]
inactive: all other assays above

OCCc1ccccc1
not listed: [3] | [9] | [10]
inactive: all other assays above

Oc1ccc(/C=C/c2cc(O)cc(O)c2)cc1
not listed: [3] | [9] | [10]
inactive: all other assays above

Cc1ccccc1C(OCCN(C)C)c1ccccc1 (stereo not drawn)
not listed: [3] | [10]
inactive: all other assays above

Cc1ccc(S(=O)(=O)NC(=O)NN2CCCCCC2)cc1
not listed: [3] | [10]
inactive: all other assays above

NC(N)=O
not listed: [3] | [9] | [10]
inactive: all other assays above

COC(=O)[C@H](Cc1ccccc1)NC(=O)[C@@H](N)CC(=O)O (H-Asp-Phe-OMe)
not listed: [3] | [10]
inactive: all other assays above

O=C(c1ccccc1)C(O)c1ccccc1 (stereo not drawn)
not listed: [3] | [10]
inactive: all other assays above

Cn1cc[nH]c1=S
not listed: [3] | [9] | [10]
inactive: all other assays above

CCCNC(=O)NS(=O)(=O)c1ccc(Cl)cc1
not listed: [3] | [10]
inactive: all other assays above

O=C(O)CCCCCCCC(=O)O
not listed: [3] | [9] | [10]
inactive: all other assays above

Cc1noc(NS(=O)(=O)c2ccc(N)cc2)c1C
not listed: [3] | [9] | [10]
inactive: all other assays above

C1N2CN3CN1CN(C2)C3
not listed: [3] | [9] | [10]
inactive: all other assays above

CCOc1ccc(NC(=O)CC(C)O)cc1 (stereo not drawn)
not listed: [3] | [9] | [10]
inactive: all other assays above

CC1(C)[C@@H]2CC[C@@]1(C)C(=O)C2
not listed: [3] | [10]
inactive: all other assays above

OC(Cn1cncn1)(Cn1cncn1)c1ccc(F)cc1F
not listed: [3] | [10]
inactive: all other assays above
